Experimental data reported in PubChem BioAssay (EPA / NIEHS).
“And” between values parts separate entries of the source, which are not always exact repeats. Equal entries are not always repeated. Results filed as inconclusive are left out. A structure can be active in one record and inactive in another. The source made the active and inactive calls. Rule for the calls, unless noted: active = hit-call score of the fitted dose curve at least 0.9, where 1 is the maximum; inconclusive = response in the unintended direction; inactive = score below 0.9.

How the values were obtained:
[1] = IUF_NPC2-5_viability_120hr: Viability Assessment at 120 hours in the Leibniz Research Institute for Environmental Medicine (IUF) Neural Progenitor Cell Migration and Differentiation Assay (NPC2-5) (AID 2284312; active = hit-call score of the fitted dose curve at least 0.9, where 1 is the maximum; inactive = score below 0.9)
Procedure, shortened: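 Human fetal (GW 16-19) neural progenitor spheres of 0.3 mm were plated on poly-D-lysine/laminin in N2 differentiation medium and exposed from day 0 for 120 h, with half-medium refresh at day 3. Viability was read as alamar blue resazurin-to-resorufin fluorescence against DMSO.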

[2] = IUF_NPC1_cytotoxicity_72hr: Cytotoxicity Assessment at 72 hours in the Leibniz Research Institute for Environmental Medicine (IUF) Neural Progenitor Cell Proliferation Assay (NPC1) (AID 2284332);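 note: rising LDH signal means more cytotoxicity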
Procedure, shortened: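 Human fetal neural progenitor spheres (0.3 mm) in EGF/FGF proliferation medium, 37C, exposed 72 h without renewal. LDH release in supernatant read by resorufin fluorescence; gain of signal scored relative to dynamic range.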

[3] = CCTE_Mundy_HCI_iCellGluta_NOG_NeuriteCount: CCTE's Neurite Outgrowth Assay in iCellGluta cells for Neurite Count, Mundy Lab (AID 2284342);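 note: chemical exposure about 48 hours starting 2 hours after plating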
[4] = CCTE_Deisenroth_5AR_NBTE_donor: CCTE's 5alpha-reductase NanoBRET Target Engagement Assay […], Deisenroth Lab (AID 2284319; active = hit-call score of the fitted dose curve at least 0.9, where 1 is the maximum; inactive = score below 0.9); conditions: actives raise or lower the signal
Procedure, shortened: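 SRD5A2-NanoLuc, HEK293T, 20 h expression. Chemical 10 nM - 29.9 uM, 8 conc, duplicate; 3 h preincubation + 2 h testosterone tracer. Nano-Glo substrate plus extracellular NanoLuc inhibitor; donor lum 460 nm. DMSO baseline, bidirectional fit.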

[5] = CCTE_Deisenroth_5AR_NBTE_acceptor: CCTE's 5alpha-reductase NanoBRET Target Engagement Assay - Autofluorescence Screen, Deisenroth Lab (AID 2284321; active = hit-call score of the fitted dose curve at least 0.9, where 1 is the maximum; inactive = score below 0.9;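 note: compound fluorescence in the acceptor channel under 460 nm excitation flags autofluorescence artifacts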); conditions: actives raise or lower the signal
Procedure, shortened: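 Using three independent plate-reader runs, nominal 100 uM chemicals were checked for intrinsic fluorescence (ex 460 nm). DMSO defined the baseline for bidirectional fitting.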

SRD5A2 (gene 6716) = assay: CCTE_Deisenroth_5AR_NBTE_ratio: CCTE's 5alpha-reductase NanoBRET Target Engagement Assay - Ratio, Deisenroth Lab (AID 2284322; active = hit-call score of the fitted dose curve at least 0.9, where 1 is the maximum; inactive = score below 0.9); conditions: actives raise or lower the signal
Procedure, shortened: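 HEK293T transiently expressing SRD5A2-NanoLuc; cells exposed to chemical (8-point, 10 nM - 29.9 uM) for 5 h total, testosterone tracer added for final 2 h. NanoBRET acceptor/donor ratio (650/460 nm), bidirectional fit vs DMSO.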

SERPINA7 (gene 6906) = assay: CCTE_GLTED_hTBG: CCTE's human Thyroxine-binding Globulin (TBG) Inhibition Assay, Great Lakes Toxicology and Ecology Division (GLTED) Lab (AID 2284343);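 note: active chemicals lower fluorescence versus DMSO baseline by displacing probe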
Procedure, shortened: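 Human TBG incubated 2 h with test chemical; displacement of ANSA probe read by fluorescence, 380 nm excitation/475 nm emission. Loss of signal relative to DMSO.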

[6] = TAMU_PeakParms_SingleDonor1434_Asystole: Texas A&M University (TAMU) 1.5-hr Human Induced Pluripotent Stem Cell (iPSC)-derived Cardiomyocytes Calcium (Ca+2) Flux Assay for Cardiotoxicity: Asystole (quiescence of beating) (AID 2284328)
Procedure, shortened: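 Human iPSC-derived cardiomyocytes (donor 1434) were exposed to 0.2, 1, 10 and 100 uM compound in 0.5% DMSO for 90 min at 37C. Ca2+-dye fluorescence gave average peak frequency; POD is EC95, a 95% beat-rate drop versus DMSO.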

[7] = CCTE_Mundy_HCI_iCellGluta_NOG_NeuronCount: CCTE's Neurite Outgrowth Assay in iCellGluta cells for Neuron Count, Mundy Lab (AID 2284340);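 note: cells fixed about 48 h after compound addition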
Procedure, shortened: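 Neuron count read by automated high-content imaging of Hoechst 33342 and betaIII-tubulin/Alexa Fluor-488 labelling in human iPSC glutamatergic neurons. Activity fitted relative to DMSO.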

[8] = VALA_TUBHUV_Agonist_CellCount: Viability Assessment in the VALA Sciences human Umbilical Vein Endothelial Tubule Formation (TUBHUV) Agonism Assay (AID 2284309)
Procedure, shortened: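 HUVEC co-cultured 1:3 with HDF for 3 days in 10 ng/ml VEGF, then compounds added in VEGF medium for a further 3 days (72 h). Nuclear-stain/CD31 imaging cell count. Positive-direction fit versus 0.1% DMSO vehicle.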

[9] = VALA_TUBHUV_Antagonist_CellCount: Viability Assessment in the VALA Sciences human Umbilical Vein Endothelial Tubule Formation (TUBHUV) Antagonism Assay (AID 2284310)
Procedure, shortened: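 HUVEC co-cultured with HDF (1:3) 3 days in 10 ng/ml VEGF, then 3 days with compounds in VEGF medium. Fixed, nuclear stain and CD31 immunofluorescence, imaged; cell counts fitted versus 0.1% DMSO, loss of signal read as lower viability.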

IYD (gene 389434) = assay: CCTE_GLTED_hIYD: CCTE's human Iodotyrosine Deiodinase (xIYD) Inhibition Assay, Great Lakes Toxicology and Ecology Division (GLTED) Lab (AID 2284317);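 note: cell-free human IYD enzyme made in baculovirus insect cells; iodide freed from monoiodotyrosine measured by cerium arsenite color change at 420 nm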
Procedure, shortened: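 hIYD: baculovirus-expressed human IYD deiodinated monoiodotyrosine for 3 h with test chemical; free iodide was measured by Sandell-Kolthoff absorbance at 420 nm and normalized to MNT and DMSO/NaOH controls.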

[10] = VALA_TUBHUV_Antagonist_TubuleLength: VALA Sciences human Umbilical Vein Endothelial Tubule Formation (TUBHUV) Antagonism Assay (AID 2284325)
Procedure, shortened: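 HUVEC–HDF co-culture (1:3) pre-grown 3 days with 10 ng/ml VEGF, then 3 days with compound plus VEGF. Fixed, nuclear and CD31 stained; total tubule length by imaging versus 0.1% DMSO; suramin 100 uM positive control.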

[11] = VALA_TUBIPS_Antagonist_CellCount: Viability Assessment in the VALA Sciences human iPS-derived Endothelial Tubule Formation (TUBIPS) Antagonism Assay (AID 2284335)
[12] = VALA_TUBIPS_Agonist_CellCount: Viability Assessment in the VALA Sciences human iPS-derived Endothelial Tubule Formation (TUBIPS) Agonism Assay (AID 2284338)
[13] = VALA_TUBIPS_Agonist_TubuleLength: VALA Sciences human iPS-derived Endothelial Tubule Formation (TUBIPS) Agonism Assay (AID 2284311)
Procedure, shortened: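 Human iPS-derived endothelial cells were exposed to compound for 72 h. Tubule formation was imaged by high-content fluorescence and scored as gain of signal relative to DMSO vehicle (agonist mode).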

[14] = VALA_TUBIPS_Antagonist_TubuleLength: VALA Sciences human iPS-derived Endothelial Tubule Formation (TUBIPS) Antagonist Assay (AID 2284313)
Procedure, shortened: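 Cells grown 3 days with 10 ng/ml VEGF, then exposed to compounds in VEGF medium for another 3 days. After fixation, nuclear stain and CD31 immunofluorescence imaging gave mean total tubule length against 0.1% DMSO; suramin (100 uM) inhibition control.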

[15] = VALA_MIGHUV2_WoundArea: VALA Sciences human Umbilical Vein Endothelial Cell Migration (MIGHUV) Assay, Area of Scratch Wound after Recovery (AID 2284316)
Procedure, shortened: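 HUVEC seeded at 9000 cells/well, scratched after 24 h; test chemical added within 30 min, 6-point concentration response in triplicate (0.1% DMSO vehicle). After 24 h wound recovery, cells fixed and Hoechst-stained nuclei in wound area imaged; Cytochalasin D reference control.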

TTR (gene 7276) = assay: CCTE_GLTED_hTTR_0.5uM: CCTE's human Transthyretin (hTTR) Inhibition Assay, with 0.5uM TTR, Great Lakes Toxicology and Ecology Division (GLTED) Lab (AID 2284320; active = hit-call score of the fitted dose curve at least 0.9, where 1 is the maximum; inactive = score below 0.9)
Procedure, shortened: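 Cell-free displacement assay in which human TTR at 0.5 uM was incubated with test chemical for 2 h. Displacement of the ANSA probe was read by fluorescence at 380 nm excitation/475 nm emission. Loss of signal was fitted in the positive direction versus DMSO.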

[16] = VALA_MIGHUV1_ScratchOnly_WoundArea: VALA Sciences human Umbilical Vein Endothelial Cell Migration (MIGHUV) Assay, Area of Scratch Wound Inhibited Recovery (AID 2284336)
Procedure, shortened: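 HUVEC monolayers (9000 cells/well) were scratched after 24 h, dosed within 30 min (six concentrations, triplicate, 0.1% DMSO), allowed 24 h recovery, then fixed. Hoechst-stained nuclei in the wound imaged; cytochalasin D as reference.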

O=C(O)COc1ccc(Cl)cc1Cl
outcome [1]: inactive | outcome [2]: inactive | outcome [3]: inactive

CCCN(CCC)c1c([N+](=O)[O-])cc(C(F)(F)F)cc1[N+](=O)[O-]
outcome [4]: inactive | outcome [5]: inactive | outcome (SRD5A2 (gene 6716)): inactive | AC50 (SERPINA7 (gene 6906)): 5.16 µM (active)

C[C@H]1[C@H](c2ccc(Cl)cc2)SC(=O)N1C(=O)NC1CCCCC1
AC50 (SERPINA7 (gene 6906)): 2.63 µM (active)

O=S1OCC2C(CO1)C1(Cl)C(Cl)=C(Cl)C2(Cl)C1(Cl)Cl (stereo not given)
outcome [1]: inactive | outcome [4]: inactive | outcome [5]: inactive | outcome (SRD5A2 (gene 6716)): inactive | outcome [6]: inactive | outcome [2]: inactive | AC50 [7]: 13.8 µM (active) | AC50 [3]: 23 µM (active)

Oc1ccc(Cl)cc1Cc1ccccc1
AC50 (SERPINA7 (gene 6906)): 1.07 µM (active)

CC(C)N(C(=O)COc1nnc(C(F)(F)F)s1)c1ccc(F)cc1
outcome [1]: inactive | outcome [2]: inactive | outcome [7]: inactive | outcome [3]: inactive

Oc1cc(Cl)ccc1Oc1ccc(Cl)cc1Cl
outcome [8]: inactive | outcome [9]: inactive | AC50 (IYD (gene 389434)): 37.2 µM (active) and 55.2 µM (active) and 24.3 µM (active) | outcome [10]: inactive | AC50 [11]: 0.00562 µM (active) | AC50 [12]: 7.53 µM (active) | AC50 (SERPINA7 (gene 6906)): 0.154 µM (active)

CN1CSC(=S)N(C)C1
outcome [6]: inactive

ClC1C(Cl)C(Cl)C(Cl)C(Cl)C1Cl (stereo not given)
outcome [4]: inactive | outcome [5]: inactive | outcome (SRD5A2 (gene 6716)): inactive | outcome [6]: inactive

O=S(=O)(O)C(F)(F)C(F)(F)C(F)(F)C(F)(F)C(F)(F)C(F)(F)C(F)(F)C(F)(F)F
outcome [8]: inactive | outcome [13]: inactive | outcome [1]: inactive | outcome [14]: inactive | outcome [15]: inactive | AC50 (IYD (gene 389434)): 59 µM (active) and 90.4 µM (active) | outcome (IYD (gene 389434)): inactive | AC50 (TTR (gene 7276)): 489 nM (active) and 455 nM (active) | AC50 [2]: 3.31 µM (active) | outcome [2]: inactive | outcome [11]: inactive | outcome [16]: inactive | outcome [12]: inactive | outcome [7]: inactive | outcome [3]: inactive

O=C(NC(=O)c1c(F)cccc1F)Nc1ccc(OC(F)(F)C(F)OC(F)(F)F)c(Cl)c1 (stereo not given)
AC50 (SERPINA7 (gene 6906)): 25 µM (active)

CC1(c2ccc(Oc3ccccc3)cc2)OC(=O)N(Nc2ccccc2)C1=O (stereo not given)
outcome [1]: inactive | outcome [4]: inactive | outcome [5]: inactive | AC50 (SRD5A2 (gene 6716)): 9.91 µM (active) | outcome [2]: inactive | AC50 [7]: 50 µM (active) | outcome [3]: inactive

CCC(C)(C)C(=O)OC1=C(c2ccc(Cl)cc2Cl)C(=O)OC12CCCCC2
outcome [1]: inactive | outcome [2]: inactive | outcome [7]: inactive | outcome [3]: inactive
